According to ChEMBL document CHEMBL3988442, “University of Dundee, Small-Polar-MMV Screening Library” (2021):
For part of these data: Results with a measured potency or affinity are listed apart.

What was measured:
Design in all cases: scale not given: direction of the effect not stated beside the values
[1] = target: Protein translocase subunit SecA (Escherichia coli (strain K12)) (UniProt P10408); assay: Assay to Identify E. coli SecA ATPase Inhibitors; format: functional; conditions: 30 µM
[2] = target: T1, Ubiquitin-activating enzyme e1, putative (Leishmania donovani (strain BPK282A1)) (UniProt E9BSI1); assay: Leishmania donovani Ubiquitin Activating Enzyme (LdE1); format: functional; conditions: 30 µM
T1 sequence (whole entry): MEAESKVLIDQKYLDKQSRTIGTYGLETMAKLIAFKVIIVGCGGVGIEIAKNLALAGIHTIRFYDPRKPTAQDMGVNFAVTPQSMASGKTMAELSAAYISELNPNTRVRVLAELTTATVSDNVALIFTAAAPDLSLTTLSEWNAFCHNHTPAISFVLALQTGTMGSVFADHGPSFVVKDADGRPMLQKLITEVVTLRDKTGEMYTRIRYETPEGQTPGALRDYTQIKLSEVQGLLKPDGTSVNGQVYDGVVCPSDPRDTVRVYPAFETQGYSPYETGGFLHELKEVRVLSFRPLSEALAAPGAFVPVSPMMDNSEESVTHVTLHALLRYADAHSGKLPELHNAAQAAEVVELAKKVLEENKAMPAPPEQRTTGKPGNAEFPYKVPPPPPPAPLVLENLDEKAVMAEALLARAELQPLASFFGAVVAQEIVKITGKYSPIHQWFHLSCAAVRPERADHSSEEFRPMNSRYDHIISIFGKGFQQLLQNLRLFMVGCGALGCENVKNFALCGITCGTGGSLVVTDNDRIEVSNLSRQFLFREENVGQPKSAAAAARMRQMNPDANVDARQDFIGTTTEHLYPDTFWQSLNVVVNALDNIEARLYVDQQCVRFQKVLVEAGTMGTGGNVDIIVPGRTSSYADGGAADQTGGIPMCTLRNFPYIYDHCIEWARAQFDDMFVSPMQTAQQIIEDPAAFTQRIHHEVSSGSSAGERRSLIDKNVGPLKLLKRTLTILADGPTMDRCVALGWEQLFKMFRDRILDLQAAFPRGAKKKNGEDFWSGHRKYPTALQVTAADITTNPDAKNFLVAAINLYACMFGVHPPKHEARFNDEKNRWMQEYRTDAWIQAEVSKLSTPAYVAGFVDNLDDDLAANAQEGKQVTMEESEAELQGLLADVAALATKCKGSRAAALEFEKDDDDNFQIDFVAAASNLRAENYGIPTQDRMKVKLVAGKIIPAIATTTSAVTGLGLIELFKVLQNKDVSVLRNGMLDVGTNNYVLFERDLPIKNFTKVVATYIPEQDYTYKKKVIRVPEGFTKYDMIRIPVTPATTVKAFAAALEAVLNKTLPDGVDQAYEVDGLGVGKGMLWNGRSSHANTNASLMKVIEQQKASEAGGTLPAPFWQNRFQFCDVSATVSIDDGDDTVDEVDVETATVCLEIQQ

[3] = target: T2, Aspartate--tRNA(Asp/Asn) ligase (Mycobacterium tuberculosis (strain ATCC 25618 / H37Rv)) (UniProt P9WFW3); assay: Assay for Asp RNA synthetase-1 from Mycobacterium tuberculosis; format: functional; conditions: 30 µM; further: in the data most compounds retested in dose-response had high values
T2 sequence (whole entry): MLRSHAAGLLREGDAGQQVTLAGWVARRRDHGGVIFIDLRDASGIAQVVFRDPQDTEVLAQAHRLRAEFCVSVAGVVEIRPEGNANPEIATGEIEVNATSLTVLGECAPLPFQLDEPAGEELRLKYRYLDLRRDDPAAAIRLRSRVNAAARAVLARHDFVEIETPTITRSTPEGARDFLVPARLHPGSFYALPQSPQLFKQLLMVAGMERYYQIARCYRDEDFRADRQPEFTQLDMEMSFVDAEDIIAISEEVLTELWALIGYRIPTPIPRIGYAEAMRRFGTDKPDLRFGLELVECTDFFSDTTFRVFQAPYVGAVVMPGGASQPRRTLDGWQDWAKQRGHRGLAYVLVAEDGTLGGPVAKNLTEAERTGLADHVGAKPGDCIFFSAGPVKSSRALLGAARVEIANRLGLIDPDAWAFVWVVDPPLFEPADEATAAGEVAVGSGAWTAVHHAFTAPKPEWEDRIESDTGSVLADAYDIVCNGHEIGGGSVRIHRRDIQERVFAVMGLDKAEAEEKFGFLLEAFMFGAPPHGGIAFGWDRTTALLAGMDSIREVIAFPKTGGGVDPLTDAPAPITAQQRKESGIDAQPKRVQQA

[4] = target: AMP-activated protein kinase, AMPK (Homo sapiens) (UniProt P54646+O43741+P54619+Q9UGJ0+Q9Y478+Q13131+Q9UGI9); assay: AMP-dependent Kinase enzyme assay. An in vitro enzyme assay that detects ADP turnover that is directly proportional to AMPK activity. This uses naive AMPK that is activated during the assay with MK-8722; format: functional; conditions: 30 µM
[5] = target: Sialic acid-binding Ig-like lectin 9 (Homo sapiens) (UniProt Q9Y336); assay: Hs-Siglec9 ALPHAscreen SOP 20170721; conditions: 10 µM
Trypanosoma cruzi = assay: Trypanosoma cruzi phosphomannomutase and mannose-1-phosphate guanylyltransferase assay; format: functional; conditions: 10 µM
[6] = target: T3, Arginase-2, mitochondrial (Homo sapiens) (UniProt P78540); assay: in vitro enzyme assay to detect the production of urea directly proportional to the activity of Arginase II; format: functional; conditions: 33.3 µM; further: in the data most compounds retested in dose-response had high values
T3 sequence (whole entry): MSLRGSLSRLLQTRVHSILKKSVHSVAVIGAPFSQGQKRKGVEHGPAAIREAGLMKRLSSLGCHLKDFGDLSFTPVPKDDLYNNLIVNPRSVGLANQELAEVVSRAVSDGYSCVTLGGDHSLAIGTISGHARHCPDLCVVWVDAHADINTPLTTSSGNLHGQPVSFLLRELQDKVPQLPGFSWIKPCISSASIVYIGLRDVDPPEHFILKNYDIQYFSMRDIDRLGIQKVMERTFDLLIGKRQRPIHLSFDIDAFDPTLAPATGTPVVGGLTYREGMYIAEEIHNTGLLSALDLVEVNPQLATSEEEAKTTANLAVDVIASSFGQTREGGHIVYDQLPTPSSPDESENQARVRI

[7] = target: T4, Proteasome subunit beta (Trypanosoma cruzi) (UniProt O96673); assay: Trypanosoma cruzi proteasome chymotrypsin-like activity (TcProtChymo) assay.; further: in the data most compounds retested in dose-response had high values; format: functional; conditions: 9.37 µM
T4 sequence (whole entry): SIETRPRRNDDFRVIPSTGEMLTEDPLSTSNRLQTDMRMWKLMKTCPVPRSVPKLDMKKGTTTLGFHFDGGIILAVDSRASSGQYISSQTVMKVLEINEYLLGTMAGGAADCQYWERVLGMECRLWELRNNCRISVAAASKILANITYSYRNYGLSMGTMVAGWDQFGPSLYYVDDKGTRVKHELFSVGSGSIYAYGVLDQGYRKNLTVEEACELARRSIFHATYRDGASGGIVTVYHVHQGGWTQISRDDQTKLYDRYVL

Homo sapiens = species on record: Homo sapiens; assay: To identify inhibition of the IFN signalling (Jak-Stat) pathway via expression of an eGFP reporter gene under the control of an IFN-stimulated response element (ISRE) containing MxA promoter.; format: functional; conditions: 30 µM
[8] = target: Shiga toxin 2 (Escherichia coli O157:H7) (UniProt P09385+P09386); assay: E. coli 0.157:H7 Shiga Toxin SOP - stx2 screening assay; format: functional; conditions: 30 µM
[9] = target: T5, Tyrosyl-tRNA synthetase, putative (Trypanosoma cruzi (strain CL Brener)) (UniProt Q4DSP6); assay: Trypanosoma cruzi tyrosyl tRNA synthetase (TcYRS) _High Tyrosine SOP; format: functional; conditions: 30 µM; further: in the data most compounds retested in dose-response had high values
T5 sequence (whole entry): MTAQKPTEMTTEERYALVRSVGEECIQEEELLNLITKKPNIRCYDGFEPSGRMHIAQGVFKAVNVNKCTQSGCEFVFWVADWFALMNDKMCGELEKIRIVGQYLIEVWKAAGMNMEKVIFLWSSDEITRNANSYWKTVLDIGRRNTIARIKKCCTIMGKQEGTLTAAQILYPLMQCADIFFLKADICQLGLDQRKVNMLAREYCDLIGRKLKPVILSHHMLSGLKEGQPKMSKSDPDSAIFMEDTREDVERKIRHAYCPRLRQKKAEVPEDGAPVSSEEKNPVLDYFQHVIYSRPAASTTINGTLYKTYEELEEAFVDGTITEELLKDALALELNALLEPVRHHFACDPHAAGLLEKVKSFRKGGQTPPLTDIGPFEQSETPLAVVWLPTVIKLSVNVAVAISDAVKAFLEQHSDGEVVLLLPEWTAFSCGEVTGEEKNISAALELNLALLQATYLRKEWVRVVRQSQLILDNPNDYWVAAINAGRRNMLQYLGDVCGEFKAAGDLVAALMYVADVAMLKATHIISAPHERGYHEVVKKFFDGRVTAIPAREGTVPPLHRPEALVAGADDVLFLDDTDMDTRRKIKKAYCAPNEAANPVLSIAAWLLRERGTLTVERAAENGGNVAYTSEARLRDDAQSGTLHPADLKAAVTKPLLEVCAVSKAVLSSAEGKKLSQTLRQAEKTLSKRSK

[10] = target: T5, Tyrosyl-tRNA synthetase, putative (Trypanosoma cruzi (strain CL Brener)); assay: Trypanosoma cruzi tyrosyl tRNA synthetase (TcYRS) SOP; format: functional; conditions: 30 µM
[11] = target: Chromo domain-containing protein 1 (Saccharomyces cerevisiae (strain ATCC 204508 / S288c) (Baker's yeast)) (UniProt P32657); assay: ScCHD-1 Enzyme Inhibition Assay; format: functional; conditions: 30 µM; further: in the data most compounds retested in dose-response had high values
Sequence of Chromo domain-containing protein 1 (Saccharomyces cerevisiae (strain ATCC 204508 / S288c) (Baker's yeast)) (P32657 whole entry, the tested form may be a part): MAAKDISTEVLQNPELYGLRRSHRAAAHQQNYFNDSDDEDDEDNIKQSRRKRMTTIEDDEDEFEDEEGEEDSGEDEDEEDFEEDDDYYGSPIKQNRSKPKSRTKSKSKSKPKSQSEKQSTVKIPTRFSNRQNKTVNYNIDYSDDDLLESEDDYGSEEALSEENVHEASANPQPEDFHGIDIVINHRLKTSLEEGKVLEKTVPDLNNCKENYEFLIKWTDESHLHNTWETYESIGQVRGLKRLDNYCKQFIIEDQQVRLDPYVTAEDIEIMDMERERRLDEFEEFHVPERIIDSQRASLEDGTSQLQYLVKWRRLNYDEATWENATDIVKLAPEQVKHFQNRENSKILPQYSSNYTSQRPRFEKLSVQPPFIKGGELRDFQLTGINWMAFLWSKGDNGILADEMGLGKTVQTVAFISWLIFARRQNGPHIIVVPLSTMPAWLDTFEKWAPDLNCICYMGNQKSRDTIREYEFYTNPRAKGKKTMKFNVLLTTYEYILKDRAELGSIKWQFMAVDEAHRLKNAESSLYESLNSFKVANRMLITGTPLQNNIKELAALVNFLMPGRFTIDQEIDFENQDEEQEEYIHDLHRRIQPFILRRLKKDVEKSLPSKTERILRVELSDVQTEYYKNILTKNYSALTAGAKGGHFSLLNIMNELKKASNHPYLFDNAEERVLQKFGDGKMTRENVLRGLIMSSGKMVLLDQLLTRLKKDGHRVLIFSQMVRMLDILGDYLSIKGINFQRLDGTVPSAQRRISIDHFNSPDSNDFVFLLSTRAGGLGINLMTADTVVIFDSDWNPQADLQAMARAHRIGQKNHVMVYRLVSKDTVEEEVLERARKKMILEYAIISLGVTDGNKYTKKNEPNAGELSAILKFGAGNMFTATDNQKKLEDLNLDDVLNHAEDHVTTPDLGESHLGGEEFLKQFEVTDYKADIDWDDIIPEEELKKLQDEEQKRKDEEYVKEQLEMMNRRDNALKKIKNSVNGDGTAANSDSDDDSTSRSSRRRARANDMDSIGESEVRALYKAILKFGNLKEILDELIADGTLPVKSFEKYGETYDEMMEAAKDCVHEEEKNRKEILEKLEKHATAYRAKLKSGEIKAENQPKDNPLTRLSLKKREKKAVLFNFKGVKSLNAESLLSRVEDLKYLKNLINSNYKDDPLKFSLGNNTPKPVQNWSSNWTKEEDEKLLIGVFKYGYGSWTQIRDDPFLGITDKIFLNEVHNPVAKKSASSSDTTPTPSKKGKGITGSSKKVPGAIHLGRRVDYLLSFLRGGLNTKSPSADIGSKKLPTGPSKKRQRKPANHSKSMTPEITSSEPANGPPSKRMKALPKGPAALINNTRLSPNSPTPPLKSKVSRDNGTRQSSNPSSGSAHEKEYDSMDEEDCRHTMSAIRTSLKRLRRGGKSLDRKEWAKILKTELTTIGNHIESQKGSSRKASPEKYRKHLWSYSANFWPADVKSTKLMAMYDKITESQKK

Sequence of Protein translocase subunit SecA (Escherichia coli (strain K12)) (P10408 whole entry): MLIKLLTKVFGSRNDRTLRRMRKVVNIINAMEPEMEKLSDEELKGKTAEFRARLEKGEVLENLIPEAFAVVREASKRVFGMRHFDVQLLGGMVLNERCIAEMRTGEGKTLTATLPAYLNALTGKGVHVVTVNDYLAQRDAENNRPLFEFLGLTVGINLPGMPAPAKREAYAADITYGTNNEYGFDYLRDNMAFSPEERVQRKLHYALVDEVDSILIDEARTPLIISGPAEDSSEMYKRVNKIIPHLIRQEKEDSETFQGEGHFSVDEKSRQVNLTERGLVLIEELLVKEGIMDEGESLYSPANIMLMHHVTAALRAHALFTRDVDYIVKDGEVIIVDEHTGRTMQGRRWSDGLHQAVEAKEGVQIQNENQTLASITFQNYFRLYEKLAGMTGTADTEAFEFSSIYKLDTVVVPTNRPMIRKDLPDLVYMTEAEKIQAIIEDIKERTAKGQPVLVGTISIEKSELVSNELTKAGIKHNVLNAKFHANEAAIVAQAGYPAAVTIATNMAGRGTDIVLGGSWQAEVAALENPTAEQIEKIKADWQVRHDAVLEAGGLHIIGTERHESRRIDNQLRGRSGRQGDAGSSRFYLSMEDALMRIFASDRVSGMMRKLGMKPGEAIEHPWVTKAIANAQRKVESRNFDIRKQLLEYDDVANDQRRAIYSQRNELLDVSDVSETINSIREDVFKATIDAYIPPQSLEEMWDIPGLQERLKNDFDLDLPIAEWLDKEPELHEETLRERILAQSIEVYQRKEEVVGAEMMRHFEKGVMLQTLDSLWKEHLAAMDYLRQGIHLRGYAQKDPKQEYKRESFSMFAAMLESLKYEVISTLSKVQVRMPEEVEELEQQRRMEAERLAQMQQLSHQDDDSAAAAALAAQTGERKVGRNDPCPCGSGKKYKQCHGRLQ
Sequence of Sialic acid-binding Ig-like lectin 9 (Homo sapiens) (Q9Y336 whole entry): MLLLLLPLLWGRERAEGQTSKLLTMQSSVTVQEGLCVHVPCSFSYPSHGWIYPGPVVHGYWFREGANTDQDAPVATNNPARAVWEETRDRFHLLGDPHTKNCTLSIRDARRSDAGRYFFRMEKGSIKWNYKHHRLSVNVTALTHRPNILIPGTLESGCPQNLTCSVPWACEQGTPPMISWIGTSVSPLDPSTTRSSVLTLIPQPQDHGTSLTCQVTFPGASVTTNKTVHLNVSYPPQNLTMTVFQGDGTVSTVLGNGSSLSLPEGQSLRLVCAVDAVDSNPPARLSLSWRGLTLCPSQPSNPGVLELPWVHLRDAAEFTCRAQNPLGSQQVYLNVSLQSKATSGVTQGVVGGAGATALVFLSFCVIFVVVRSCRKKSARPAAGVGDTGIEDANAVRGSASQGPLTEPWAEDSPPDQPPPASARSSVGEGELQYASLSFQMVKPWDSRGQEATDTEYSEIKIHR

Structure (SMILES)	Percent Effect [1]	Percent Effect [2]	Percent Effect [3]	Percent Effect [4]	Percent Effect [5]	Percent Effect (Trypanosoma cruzi)	Percent Effect [6]	Percent Effect [7]	Percent Effect (Homo sapiens)	Percent Effect [8]	Percent Effect [9]	Percent Effect [10]	Percent Effect [11]
O=C(Cc1ccccn1)N1CCN2C[C@H](Oc3cccc(F)c3)C[C@H]2C1	-3.38%	0%	9.34%	1.39%	-4.03%	1.07%	-1.59%	1.84%	18.6%	-10.5%	-2.16%	-5.13%	-1.68%
CN(C)C(=O)CN1C[C@@H]2CC[C@H](C1)N(C(=O)Cc1ccccc1Cl)C2	-7.08%	-8.22%	1.5%	3.48%	-0.0171%	-5.16%	0.798%	9.16%	-4.89%	-30.4%	0%	-23.5%	-1.84%
c1cncc(N2CCOCC3(CCCN(Cc4cccs4)C3)C2)c1 (centres undefined)	-5.18%	13.5%	2.95%	5.95%	-1.9%	-0.293%	2.23%	10.3%	4.59%	14.1%	8.65%	15.4%	-1.37%
